Measurements from PubChem BioAssay (Tox21).
“And” between values parts separate entries of the source, which are not always exact repeats. Equal entries are not always repeated. Inconclusive results are not listed. Entries that show only a call come without a potency. Some structures have more than one record in an assay (separate samples or runs), and their calls can disagree. The source made the active and inactive calls. Unless noted, calls come from the whole dose curve; as a rule, active = well fitted curve in the direction sought with a large enough effect in the repeat runs; inconclusive = weak or mixed curves; inactive = no such curve, though single readings can be large; an effect the other way counts as inactive or inconclusive.

What was measured:
[1] = biological target: Peroxisome proliferator-activated receptor gamma (Homo sapiens) (UniProt P37231); assay: qHTS assay to identify small molecule agonists of the peroxisome proliferator-activated receptor gamma (PPARg) signaling pathway (AID 743094; active = well fitted activation curve with a large enough effect in the signal ratio in the repeat runs, not every such curve was filed as active; the % refers to the signal ratio; note: potency is the fitted concentration of half-maximal effect)
Sequence of Peroxisome proliferator-activated receptor gamma (Homo sapiens) (P37231 whole entry, looked up): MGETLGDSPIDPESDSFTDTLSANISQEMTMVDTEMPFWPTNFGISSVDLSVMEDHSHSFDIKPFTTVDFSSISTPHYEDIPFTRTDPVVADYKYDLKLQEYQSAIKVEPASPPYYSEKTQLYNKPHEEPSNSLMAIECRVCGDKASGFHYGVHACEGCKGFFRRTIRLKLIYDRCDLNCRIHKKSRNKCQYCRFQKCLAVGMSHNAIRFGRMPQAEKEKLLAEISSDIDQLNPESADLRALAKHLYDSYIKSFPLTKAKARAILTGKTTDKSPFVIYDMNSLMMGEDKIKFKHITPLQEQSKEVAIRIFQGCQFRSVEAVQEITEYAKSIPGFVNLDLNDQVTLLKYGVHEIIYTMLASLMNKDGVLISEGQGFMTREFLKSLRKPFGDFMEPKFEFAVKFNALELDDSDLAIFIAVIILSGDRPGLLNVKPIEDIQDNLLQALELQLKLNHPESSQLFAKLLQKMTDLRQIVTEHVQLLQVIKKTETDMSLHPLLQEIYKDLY
Outline: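 Stably transfected HEK293H cells (GeneBLAzer PPARg UAS-bla) were incubated with test substances for 17 h at 37C after a 5 h pre-incubation; beta-lactamase activity was then detected by FRET substrate fluorescence.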

[2] = biological target: Peroxisome proliferator-activated receptor gamma (Homo sapiens) (UniProt P37231); assay: qHTS assay to identify small molecule antagonists of the peroxisome proliferator-activated receptor gamma (PPARg) signaling pathway (AID 743191; calls by dose curve; note: series mostly up to about 63 µM; nearly all actives have a fitted effect of over 30% in size)
Outline: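 Beta-lactamase reporter under UAS control in HEK293H PPARg-bla cells; compound treatment 17 h at 37C. Read-out: fluorescence intensity after 1 h room-temperature incubation with LiveBLAzer B/G FRET substrate.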

[3] = qHTS assay to identify small molecule antagonists of the peroxisome proliferator-activated receptor gamma (PPARg) signaling pathway - cell viability counter screen (AID 743194); note: nearly all actives have a fitted effect of over 55% in size; note: potency is the fitted concentration of half-maximal effect
Outline: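 Viability was measured as CellTiter-Glo luminescence in GeneBLAzer PPARg UAS-bla HEK293H cells. These cells had been exposed 17 h at 37 C to compounds together with rosiglitazone at 50 nM final, with the beta-lactamase readout taken in the same wells.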

[4] = qHTS assay for small molecule agonists of the antioxidant response element (ARE) signaling pathway (AID 743202; active = well fitted activation curve with a large enough effect in the signal ratio in the repeat runs, not every such curve was filed as active; the % refers to the signal ratio; note: potency is the fitted concentration of half-maximal effect)
Outline: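 Quantitative high-throughput format in HepG2 cells bearing an integrated ARE-beta-lactamase reporter. Compound exposure lasted 16 h at 37 C, and fluorescence was read 2 h after adding LiveBLAzer B/G substrate at room temperature.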

[5] = qHTS assay for small molecule agonists of the antioxidant response element (ARE) signaling pathway - cell viability counter screen (AID 743203; calls by dose curve; note: nearly all actives have a fitted effect of over 55% in size; note: potency is the fitted concentration of half-maximal effect)
Outline: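 Cells (ARE-bla HepG2, 2,000/well) receive DMSO-dissolved compounds after a 5 hrs rest. Plates incubate 16 hrs at 37C/5% CO2. CellTiter-Glo luminescence is then recorded after 30 min at room temperature.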

[6] = qHTS assay for small molecule activators of the heat shock response signaling pathway - cell viability counter screen (AID 743209); note: nearly all actives have a fitted effect of over 50% in size; note: potency is the fitted concentration of half-maximal effect
Outline: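 Quantitative HTS format, Tox21 10K library. HeLa cells carrying an HSE-driven beta-lactamase reporter were treated 5 h at 37 C, then assessed for viability by CellTiter-Glo luminescence.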

[7] = qHTS assay for small molecule activators of the heat shock response signaling pathway (AID 743210; active = well fitted activation curve with a large enough effect in the signal ratio in the repeat runs, with a control signal flat, not every such curve was filed as active; the % refers to the signal ratio;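 note: HeLa cells with beta-lactamase reporter driven by heat shock elements; series mostly up to about 63 µM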)
Outline: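 HeLa HSE-bla cells, overnight plating; cpd in DMSO 5 h, 37 C; LiveBLAzer B/G FRET substrate 2.5 h RT; fluorescence intensity read.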

[8] = qHTS assay to identify small molecule agonists of the peroxisome proliferator-activated receptor delta (PPARd) signaling pathway - cell viability counter screen (AID 743211); note: nearly all actives have a fitted effect of over 55% in size; note: potency is the fitted concentration of half-maximal effect
Outline: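 Tox21 library compounds, delivered in DMSO, were incubated 17 h with PPARd-bla HEK293H cells; cytotoxicity was taken from CellTiter-Glo luminescence read 30 min after reagent addition.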

[9] = biological target: Peroxisome proliferator-activated receptor delta (Homo sapiens) (UniProt Q03181); assay: qHTS assay to identify small molecule agonists of the peroxisome proliferator-activated receptor delta (PPARd) signaling pathway (AID 743212; calls by dose curve)
Sequence of Peroxisome proliferator-activated receptor delta (Homo sapiens) (Q03181 whole entry, looked up): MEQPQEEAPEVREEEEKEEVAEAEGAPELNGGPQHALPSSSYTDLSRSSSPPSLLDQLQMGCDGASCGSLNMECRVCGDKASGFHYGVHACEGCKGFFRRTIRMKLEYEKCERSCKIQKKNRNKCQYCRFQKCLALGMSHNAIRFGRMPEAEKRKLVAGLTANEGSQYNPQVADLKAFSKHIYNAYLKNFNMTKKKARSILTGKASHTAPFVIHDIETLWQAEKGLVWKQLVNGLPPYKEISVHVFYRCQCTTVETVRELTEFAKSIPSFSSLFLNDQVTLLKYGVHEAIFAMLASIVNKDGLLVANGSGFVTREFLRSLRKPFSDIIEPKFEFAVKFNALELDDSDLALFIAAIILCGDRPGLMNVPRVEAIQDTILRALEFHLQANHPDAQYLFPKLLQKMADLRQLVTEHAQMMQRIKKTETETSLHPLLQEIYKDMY
Outline: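 HEK293H PPARd-bla cells; 5 h preincubation 37 C/5% CO2; compound (DMSO) 37 C; LiveBLAzer B/G FRET substrate 2 h RT; fluorescence intensity.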

[10] = qHTS assay to identify small molecule antagonists of the peroxisome proliferator-activated receptor delta (PPARd) signaling pathway - cell viability counter screen (AID 743213); note: nearly all actives have a fitted effect of over 50% in size
Outline: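 HEK293H cells with the PPARd UAS-bla reporter, co-treated 17 h at 37 C with compounds and L165041 (300 nM final), were lysed with CellTiter-Glo. Luminescence indicated viable cell content.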

[11] = biological target: Peroxisome proliferator-activated receptor delta (Homo sapiens) (UniProt Q03181); assay: qHTS assay to identify small molecule antagonists of the peroxisome proliferator-activated receptor delta (PPARd) signaling pathway (AID 743215; active = well fitted inhibition curve with a large enough effect in the signal ratio in the repeat runs, not every such curve was filed as active; the % refers to the signal ratio;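 note: cells stimulated with agonist L165041 at 300 nM final during compound exposure; series mostly up to about 62 µM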)
Outline: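 Antagonist-mode beta-lactamase reporter screen: HEK293H cells with UAS-bla under PPARd control, stimulated by 300 nM L165041 (final) alongside test compound for 17 h at 37 C, then FRET fluorescence after 2 h substrate incubation.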

[12] = biological target: Bile acid receptor (Homo sapiens) (UniProt Q96RI1); assay: qHTS assay to identify small molecule antagonists of the farnesoid-X-receptor (FXR) signaling pathway (AID 743217; active = well fitted inhibition curve with a large enough effect in the signal ratio in the repeat runs, not every such curve was filed as active; the % refers to the signal ratio)
Sequence of Bile acid receptor (Homo sapiens) (Q96RI1 whole entry, looked up): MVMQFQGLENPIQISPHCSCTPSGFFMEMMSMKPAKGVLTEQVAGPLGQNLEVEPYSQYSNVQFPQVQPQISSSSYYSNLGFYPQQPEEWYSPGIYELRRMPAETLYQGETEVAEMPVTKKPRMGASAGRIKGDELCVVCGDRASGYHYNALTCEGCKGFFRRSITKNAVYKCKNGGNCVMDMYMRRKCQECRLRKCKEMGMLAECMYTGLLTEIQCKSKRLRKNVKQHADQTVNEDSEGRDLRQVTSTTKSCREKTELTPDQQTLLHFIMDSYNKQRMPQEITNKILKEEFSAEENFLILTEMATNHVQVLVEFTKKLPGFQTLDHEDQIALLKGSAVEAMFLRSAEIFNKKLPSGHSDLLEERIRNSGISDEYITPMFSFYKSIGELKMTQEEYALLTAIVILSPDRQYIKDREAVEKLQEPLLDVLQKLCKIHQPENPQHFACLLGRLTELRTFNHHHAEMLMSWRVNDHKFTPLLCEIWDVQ
Outline: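 Beta-lactamase reporter under UAS control in HEK 293T cells; compound exposure 16 h at 37 °C in the presence of chenodeoxycholic acid (50 uM final); signal from B/G FRET substrate after 2 h at room temperature.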

[13] = qHTS assay to identify small molecule agonists of the farnesoid-X-receptor (FXR) signaling pathway - cell viability counter screen (AID 743218); note: nearly all actives have a fitted effect of over 45% in size; note: potency is the fitted concentration of half-maximal effect
Outline: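 In GeneBLAzer FXR-UAS-bla HEK 293T cells, compounds act for 16 h at 37 C. Cell viability is then scored in the reporter wells by CellTiter-Glo, 30 min at RT, luminescence.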

[14] = biological target: Bile acid receptor (Homo sapiens) (UniProt Q96RI1); assay: qHTS assay to identify small molecule agonists of the farnesoid-X-receptor (FXR) signaling pathway (AID 743220; active = well fitted activation curve with a large enough effect in the signal ratio in the repeat runs, not every such curve was filed as active; the % refers to the signal ratio)
Outline: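 Beta-lactamase reporter under UAS control in GeneBLAzer FXR HEK 293T cells (5000/well) measured with LiveBLAzer FRET substrate after 2 h at room temperature. Compound exposure lasted 16 h at 37C.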

[15] = qHTS assay to identify small molecule antagonists of the farnesoid-X-receptor (FXR) signaling pathway - cell viability counter screen (AID 743221; active = well fitted cell-killing curve with a large enough effect in the repeat runs, not every such curve was filed as active; note: nearly all actives have a fitted effect of over 50% in size; note: potency is the fitted concentration of half-maximal effect)
Outline: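 Cytotoxicity is taken from ATP luminescence (CellTiter-Glo, 30 min, room temperature) in FXR-bla HEK 293T cells previously incubated 16 h at 37 C with compound and chenodeoxycholic acid at 50 uM final.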

[16] = qHTS assay to identify small molecule agonists of the vitamin D receptor (VDR) signaling pathway - cell viability counter screen (AID 743224); note: nearly all actives have a fitted effect of over 50% in size; note: potency is the fitted concentration of half-maximal effect
Outline: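 VDR-bla cell line, quantitative HTS format; 16 h compound incubation (37C, 5% CO2); ATP-based CellTiter-Glo luminescence measured in the reporter assay wells.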

[17] = biological target: Vitamin D3 receptor (Homo sapiens) (UniProt P11473); assay: qHTS assay to identify small molecule agonists of the vitamin D receptor (VDR) signaling pathway (AID 743222; calls by dose curve)
Sequence of Vitamin D3 receptor (Homo sapiens) (P11473 whole entry, looked up): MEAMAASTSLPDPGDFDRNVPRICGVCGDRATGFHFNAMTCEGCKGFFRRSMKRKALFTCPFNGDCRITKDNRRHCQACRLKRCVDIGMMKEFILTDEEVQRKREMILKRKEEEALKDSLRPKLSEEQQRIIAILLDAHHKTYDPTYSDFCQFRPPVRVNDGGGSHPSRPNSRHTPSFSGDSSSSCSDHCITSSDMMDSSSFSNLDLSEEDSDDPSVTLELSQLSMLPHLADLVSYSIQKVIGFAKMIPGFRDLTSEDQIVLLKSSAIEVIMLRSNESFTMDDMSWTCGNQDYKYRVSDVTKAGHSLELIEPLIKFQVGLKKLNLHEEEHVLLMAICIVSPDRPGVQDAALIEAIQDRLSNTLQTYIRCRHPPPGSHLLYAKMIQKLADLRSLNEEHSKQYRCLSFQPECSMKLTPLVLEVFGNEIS
Outline: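 Agonist activity measured in VDR-bla reporter cells. Exposure 16 h, 37C, 5% CO2; detection by B/G FRET substrate, 2 h RT.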

[18] = biological target: Vitamin D3 receptor (Homo sapiens) (UniProt P11473); assay: qHTS assay to identify small molecule antagonists of the vitamin D receptor (VDR) signaling pathway (AID 743223; active = well fitted inhibition curve with a large enough effect in the signal ratio in the repeat runs, not every such curve was filed as active; the % refers to the signal ratio)
Outline: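 Quantitative HTS in VDR-bla reporter cells stimulated with 1alpha,25-dihydroxyvitamin D3, 3 nM final. Compound exposure 16 h, 37C, 5% CO2. Read-out: beta-lactamase FRET substrate fluorescence, 2 h RT.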

[19] = qHTS assay to identify small molecule that activate the aryl hydrocarbon receptor (AhR) signaling pathway - cell viability counter screen (AID 743086); note: nearly all actives have a fitted effect of over 45% in size; note: potency is the fitted concentration of half-maximal effect
Outline: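 Cytotoxicity counter screen: CellTiter-Fluor signal (30 min, 37 C) in 4000 HepG2 cells/well carrying the DRE-luciferase reporter, following 24 h compound exposure at 37 C.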

| Structure (SMILES) | Potency [1] | Potency [2] | Potency [3] | Potency [4] | Potency [5] | Potency [6] | Potency [7] | Potency [8] | Potency [9] | Potency [10] | Potency [11] | Potency [12] | Potency [13] | Potency [14] | Potency [15] | Potency [16] | Potency [17] | Potency [18] | Potency [19] |
| --- | --- | --- | --- | --- | --- | --- | --- | --- | --- | --- | --- | --- | --- | --- | --- | --- | --- | --- | --- |
| c1cnccn1 | inactive | inactive | inactive | inactive | inactive | inactive | inactive | inactive | inactive | inactive | inactive | inactive | inactive | inactive | inactive | inactive | – | – | – |
| CCCCCCCCCCCCOCCOCCOCCOCCOCCOCCOCCOCCOCCO | – | – | – | – | – | 29.8 µM (active) | – | 33.5 µM (active) | inactive | – | – | – | – | – | 26.6 µM (active) | 29.8 µM (active) | inactive | – | – |
| Cc1c(N)cccc1C(F)(F)F | – | inactive | inactive | inactive | – | inactive | inactive | inactive | inactive | – | inactive | – | inactive | – | inactive | – | inactive | inactive | – |
| Cl[Si](Cl)(c1ccccc1)c1ccccc1 | inactive | – | inactive | inactive | inactive | inactive | – | inactive | inactive | – | – | inactive | inactive | inactive | inactive | inactive | inactive | inactive | – |
| CCCC(=O)OCCc1ccccc1 | inactive | – | inactive | – | inactive | inactive | inactive | inactive | inactive | – | – | – | inactive | – | – | inactive | – | – | – |
| CCCc1ccc(OCC(=O)N2CCN(C(=O)COc3ccc(CCC)cc3OC)CC2)c(OC)c1 | – | – | inactive | 29.8 µM (active) | inactive | inactive | – | inactive | – | inactive | – | inactive | inactive | inactive | inactive | inactive | – | inactive | – |
| O=C(O)[C@H](O)[C@@H](O)[C@H](O[C@@H]1O[C@H](CO)[C@H](O)[C@H](O)[C@H]1O)[C@H](O)CO | inactive | inactive | – | inactive | inactive | inactive | – | inactive | inactive | inactive | inactive | – | – | – | inactive | inactive | inactive | inactive | – |
| C1CCC(SSC2CCCCC2)CC1 | inactive | inactive | inactive | – | inactive | inactive | inactive | inactive | inactive | inactive | inactive | – | – | – | inactive | inactive | inactive | – | – |
| Nc1ccc(NCCO)c([N+](=O)[O-])c1 | inactive | inactive | – | – | – | inactive | inactive | inactive | inactive | inactive | inactive | – | inactive | – | inactive | – | – | – | – |
| CCCC(=O)OCOC(=O)C1=C(C)NC(C)=C(C(=O)OC)C1c1cccc(Cl)c1Cl (configuration not stated) | – | inactive | – | – | inactive | inactive | inactive | inactive | – | inactive | – | – | inactive | – | inactive | inactive | – | inactive | – |
| CC1(C)CCC[C@]2(C)[C@H]3CC(=O)O[C@]3(C)CC[C@@H]12 | inactive | – | inactive | – | inactive | inactive | inactive | inactive | inactive | inactive | inactive | – | inactive | inactive | inactive | – | – | – | – |
| [Cu+] | – | – | – | – | inactive | inactive | – | inactive | inactive | – | inactive | – | inactive | – | inactive | – | – | – | inactive |
| CCc1oc2ccccc2c1C(=O)c1cc(I)c(O)c(I)c1 | 952 nM (active) | inactive | 13.3 µM (active) | – | 26.6 µM (active) | inactive | – | – | – | – | – | – | – | – | inactive | – | – | – | – |
| CN(C)[C@@H](CCOc1cccc2ccccc12)c1ccccc1 | – | – | – | – | – | inactive | – | 23.7 µM (active) | inactive | – | inactive | inactive | – | inactive | inactive | – | – | inactive | – |
| C=C(CC)C(=O)c1ccc(OCC(=O)O)c(Cl)c1Cl | – | – | – | 0.764 µM (active) | inactive | 18.8 µM (active) | – | inactive | – | – | – | – | inactive | – | inactive | inactive | – | – | inactive and 68.1 µM (active) |
| O=c1[nH]c(=O)n([C@H]2C[C@H](O)[C@@H](CO)O2)cc1F | – | inactive | – | – | – | inactive | inactive | – | inactive | – | inactive | – | 13.3 µM (active) | – | 11.9 µM (active) | inactive | inactive | inactive | – |
| CCC(C)[O-].CCC(C)[O-].CCOC(=O)/C=C(/C)[O-].[Al+3] | – | – | inactive | – | – | inactive | inactive | inactive | – | inactive | – | – | inactive | – | inactive | inactive | – | – | – |
| O=c1[nH]c2ccccc2n1CCCN1CCN(C(c2ccccc2)c2ccccc2)CC1 | – | – | – | – | 29.8 µM (active) | inactive | – | 29.8 µM (active) | – | – | – | – | 26.6 µM (active) | – | inactive | inactive | – | inactive | 26.6 µM (active) |
| CC(C)=CCNc1ncnc2c1ncn2[C@@H]1O[C@H](CO)[C@@H](O)[C@H]1O | – | – | 9.44 µM (active) | – | – | 13.3 µM (active) | inactive | – | inactive | – | – | – | – | inactive | – | 11.9 µM (active) | inactive | inactive | – |
| C#Cc1ccc(-c2ccccc2F)cc1 | – | inactive | inactive | inactive | inactive | inactive | inactive | inactive | inactive | inactive | inactive | inactive | inactive | inactive | inactive | inactive | – | – | – |
| CCCCCC(C)OC(=O)COc1ccc(Cl)c2cccnc12 (configuration not stated) | inactive | – | inactive | inactive | inactive | inactive | – | – | inactive | – | – | – | inactive | inactive | inactive | – | inactive | inactive | – |
